Shown are actives, neighbours in structure and some others; about 2.4% of the full set was active somewhere.
PP1 inh = PP1-alpha phosphatase inhibitors, primary screen, counter-screen for PP5 inhibitor project, biochemical, fluorescence, OMFP substrate, single point | Serine/threonine-protein phosphatase PP1-alpha catalytic subunit (Homo sapiens), P62136 | purified PP1alpha | inhibition, % at 6.7 µM | 320,000 tested, 0.9% active | AID 2235, 2010;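 active means inhibition above the mean inhibition of all tested compounds plus 3 SD, computed separately for each screening campaign, cut at about 15% in these data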
Target sequence (P62136 whole entry, looked up): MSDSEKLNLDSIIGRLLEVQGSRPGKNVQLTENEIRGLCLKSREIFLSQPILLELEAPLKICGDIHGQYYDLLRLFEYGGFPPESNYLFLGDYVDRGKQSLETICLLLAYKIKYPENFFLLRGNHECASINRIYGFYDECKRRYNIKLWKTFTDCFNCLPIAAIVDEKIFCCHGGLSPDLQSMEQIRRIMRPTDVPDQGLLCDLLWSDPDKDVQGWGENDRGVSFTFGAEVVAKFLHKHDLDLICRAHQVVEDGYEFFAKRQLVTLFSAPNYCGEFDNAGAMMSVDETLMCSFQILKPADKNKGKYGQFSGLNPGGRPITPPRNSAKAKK
NadD block = inhibitors of S. aureus NadD, primary screen, biochemical, colorimetric, uHTS; 360,000 tested, 0.78% active; Nicotinate-nucleotide adenylyltransferase NadD (Staphylococcus aureus N315); purified NadD enzyme, colorimetric absorbance read-out; inhibition, % at 20 µM; in the data active means inhibition above about 26%
PREPL inh = PREPL enzyme inhibitors, primary screen, biochemical, fluorescence polarization; recombinant PREPL, fluorescence polarization activity-based probe; 320,000 tested, 0.68% active; AID 2751, 2010; Prolyl endopeptidase-like (Homo sapiens), Q4J6C6; inhibition, % at 5.96 µM; in the data active means inhibition above about 43%;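 further: 0% = enzyme with DMSO and 100% = wells lacking enzyme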
PP5 primary = PP5 phosphatase inhibitors, primary screen, biochemical, fluorescence; Serine/threonine-protein phosphatase 5 (Homo sapiens), P53041; purified PP5c, OMFP substrate fluorescence; inhibition, % at 6.7 µM; 320,000 tested, 0.18% active;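 active means inhibition above the campaign's mean inhibition across all tested compounds plus 3 SD, cut at about 9.5% in these data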;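 further: 0% = DMSO only and 100% = 100 µM cantharidin control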
Rpn11 block = Rpn11 (PSMD14) deubiquitinase inhibitors, primary screen, biochemical, fluorescence polarization, uHTS. human 26S proteasome, Ub4-pepOG fluorescence polarization; 20S core pre-blocked with epoxomicin. inhibition, % at 20 µM. 360,000 tested, 0.59% active;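 active means inhibition at 20 µM, scaled to each plate's controls, above about 33%, limit read from the data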
Target sequence (O00487 whole entry, looked up): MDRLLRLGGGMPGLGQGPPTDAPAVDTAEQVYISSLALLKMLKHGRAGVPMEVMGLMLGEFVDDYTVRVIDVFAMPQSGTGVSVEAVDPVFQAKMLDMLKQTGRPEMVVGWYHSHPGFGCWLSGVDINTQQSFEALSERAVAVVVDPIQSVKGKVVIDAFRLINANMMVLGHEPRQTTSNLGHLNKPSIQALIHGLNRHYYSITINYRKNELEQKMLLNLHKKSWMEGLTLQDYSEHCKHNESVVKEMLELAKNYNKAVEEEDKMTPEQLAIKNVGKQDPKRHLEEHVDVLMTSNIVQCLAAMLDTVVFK
NadD inh conf = inhibitors of S. aureus NadD, confirmation, biochemical, colorimetric, single concentration. inhibition, % at 20 µM. 2,000 tested, 13% active. purified S. aureus NadD, colorimetric enzyme assay. shares compounds with NadD block; in the data active means inhibition mostly above about 42%, no sharp cut-off; inactive means mostly below about 42%
Numbers without * were called inactive; . = no result given.

SMILES	PP1 inh	NadD block	PREPL inh	PP5 primary	Rpn11 block	NadD inh conf
NC(=O)c1ccccc1NC(=O)C1CCCO1 (stereo not drawn)	1.3	4.0	1.3	0.8	-2.1	.
COC(=O)CCCC1=CC2=CC(=O)C(C)(OC(=O)c3cccs3)C(=O)C2=CN1Cc1ccc2c(c1)OCO2 (stereo not drawn)	17.5*	35.6*	32.5	1.6	-18.8	27.7
COc1ccc(COc2cc(-c3cccc(OC)c3)nc3ccc(NC(=O)c4ccccc4)cc23)cc1	-1.3	32.1*	-1.8	0.7	-1.2	9.2
O=C1Nc2cc(C(=O)NCCN3CCCCCC3)ccc2S/C1=C/c1ccccc1F	.	45.7*	.	.	9.7	-11.2
COc1ccccc1Cc1c(-c2ccco2)nc2ccc(Br)cn12	.	44.9*	.	.	3.6	26.2
Cc1cccc(NC(=O)c2nc[nH]c2C(=O)Nc2ccccc2[N+](=O)[O-])c1	-2.4	31.2*	8.6	1.7	5.6	3.4
Cc1ccc(C(=O)c2oc3ccccc3c2NC(=O)c2cc(-c3cc(C)ccc3O)n[nH]2)cc1	1.5	39.5*	9.5	-0.7	-1.3	31.8
CCN1CCN(C(=O)c2sc3ncnc(N4CCc5ccccc5C4)c3c2C)CC1	-4.4	-1.9	-21.1	2.9	2.3	.
O=C(N/N=C/c1ccncc1)c1cccc(N/N=C/c2ccncc2)c1	-2.8	5.0	17.9	0.7	1.3	.
N#C/C(=C\c1ccc(-c2ccccc2[N+](=O)[O-])o1)C(=O)Nc1nc(-c2cccs2)cs1	16.3*	34.0*	19.4	1.6	-31.1	-5.1
Cc1cccnc1NC(=O)CCC(=O)c1cccs1	2.6	4.1	6.7	-0.2	2.0	.
C[C@@H]1CCCCO[C@H](CN(C)S(=O)(=O)c2ccc(F)cc2)[C@@H](C)CN([C@H](C)CO)C(=O)c2cc(NC(=O)Nc3ccc(C(F)(F)F)cc3)ccc2O1	.	35.0*	.	.	14.0	-2.5
O=C1NC(Cc2ccc(O)cc2)c2nc3ccc(Br)cc3c(=O)n2-c2cc3ccccc3cc21 (stereo not drawn)	.	31.5*	.	.	4.0	3.6
Cc1csc2c(=O)[nH]cnc12	0.3	-4.1	-5.6	2.9	0.6	.
Cc1c(C)n(C)c2ccc(C(=O)NCCCN3CCN(c4ccc(F)cc4)CC3)cc12	-2.8	5.3	41.6	0.8	-10.1	.
O=C(CCNC(=O)c1ccc(Cl)cc1)NCC(c1ccco1)N1CCCC1 (stereo not drawn)	.	1.5	.	.	-2.2	.
CC1CCN(C(=O)CN2C(=O)NC(c3ccccc3)(c3ccccc3)C2=O)CC1	-1.9	-4.5	2.7	1.5	2.4	.
CCCCn1c(NC(=O)c2ccccc2)c(C#N)c2nc3ccccc3nc21	.	32.9*	.	.	.	42.7
Cc1ccc(NC(=O)C2OCCc3ccccc32)cc1Cl (stereo not drawn)	-0.2	-7.9	-4.4	1.8	-7.5	.
CCCCCCC(=O)Oc1cccc(C2=CC(=O)CC(C)(C)C2=O)c1	.	4.8	.	.	-5.2	.
CC(=O)c1ccc(NC(=O)Nc2ccc([N+](=O)[O-])cc2)cc1	2.1	-4.4	15.3	4.8	-8.8	.
C/C(=N\NC(=O)c1cccc(N/N=C(\C)c2ccc([N+](=O)[O-])cc2)c1)c1ccc([N+](=O)[O-])cc1	-1.3	33.1*	11.9	-1.3	1.9	3.3
Oc1ccc2ccccc2c1/C=C/c1ccc2c(Br)cc(Br)c(O)c2n1	.	57.7*	.	.	35.1	32.9
O=C(NCc1ccccc1F)C1CCCN1S(=O)(=O)c1ccc(F)cc1 (stereo not drawn)	-1.9	-2.4	-0.2	3.0	-1.4	.
Cc1cc(C)nc(NC(=NCCc2c[nH]c3ccccc23)NC(=O)Nc2cccc([N+](=O)[O-])c2)n1	-4.8	49.2*	16.5	-0.8	-0.1	7.9
SMILES	PP1 inh	NadD block	PREPL inh	PP5 primary	Rpn11 block	NadD inh conf
O=C(CC1N=C2c3ccccc3N=C(SCc3ccc(Cl)cc3)N2C1=O)NCc1ccco1 (stereo not drawn)	2.9	49.1*	14.5	7.5	11.7	59.5*
CC(C)(C)C(=O)c1c(N)[nH]c(C(=O)c2ccccc2)c1-c1ccc(Cl)cc1Cl	.	3.3	.	.	.	.
COc1ccc(C2(C)NC(=O)N(CC(=O)Nc3ccc(Br)cc3F)C2=O)cc1OC (stereo not drawn)	-0.1	0.2	-5.9	1.3	1.2	.
NC(=O)c1c(NC(=O)COC(=O)c2ccc(S(=O)(=O)Nc3ccccc3)cc2)sc2c1CCCC2	6.5	34.6*	-10.5	0.9	3.9	26.4
N#CCNC1CC(=O)N(c2ccccc2)C1=O (stereo not drawn)	-3.2	-4.0	4.3	1.6	-7.2	.
CCN(Cc1ccccc1)C(=O)c1cccc(S(=O)(=O)N2CCN(Cc3ccccc3)CC2)c1	-0.9	0.2	6.2	-0.1	-2.7	.
Cc1ccc(OCC(=O)Nc2nnc(S(=O)(=O)N3CCCCC3)s2)cc1	0.7	49.2*	-0.2	0.7	19.3	18.2
C[C@@H]1CCCCO[C@H](CN(C)C(=O)Nc2ccc(C(F)(F)F)cc2)[C@@H](C)CN([C@H](C)CO)C(=O)c2cc(NC(=O)c3ccncc3)ccc2O1	.	35.0*	.	.	12.3	34.6
CCc1nnc(NC(=O)CSc2ccc(-c3ccc(F)cc3)nn2)s1	-4.6	.	-1.7	-2.0	.	.
CC(=O)CCC(=O)CNC(=O)CC[C@H]1O[C@@H](n2ccc(=O)[nH]c2=O)[C@H](O)[C@@H]1O	.	-2.3	.	.	-6.5	.
O=C(CN1CCc2ccccc21)NCc1ccc2c(c1)OCO2	1.8	-2.3	11.5	1.8	1.9	.
Cc1ccc(/C=N/NC(=O)CSc2nc3ccccc3c(=O)n2-c2ccccc2C)s1	6.3	49.7*	10.3	7.9	6.7	34.4
O=C(O)/C=C/c1ccc(S(=O)(=O)N2CCN(CCN3C(=O)C4C5C=CC(C5)C4C3=O)CC2)cc1 (stereo not drawn)	-4.7	-0.6	-12.0	0.0	-2.0	.
COc1ccc(C(=O)NCCCn2ccnc2)cc1	-1.4	-1.2	11.8	3.1	-4.6	.
CCOc1ccc(Br)cc1S(=O)(=O)Nc1ccc(C(=O)OCC(=O)Nc2ccc(C#N)cc2)cc1	-5.2	34.4*	-3.0	3.1	2.2	40.9
CCCC(=O)N1CCC1(C)C(=O)Nc1ccc2nccnc2c1 (stereo not drawn)	.	0.6	.	.	3.0	.
OC[C@@H]1CN(Cc2ccc(-c3ccccc3)cc2)C[C@H](n2cnc3c(NCc4ccncc4)ncnc32)O1	.	1.1	.	.	-2.2	.

From PubChem BioAssay
